# In the library only some 5.3% were active in any assay of this set; here they are far more common.
# Vaccinia Venus: qHTS for Stage-Specific Inhibitors of Vaccinia Orthopoxvirus: Venus Reporter Primary qHTS; 330,000 tested, 0.46% active; AID 720580, 2013; Potency, µM (titrated, usually from 36.5 µM), without a hit: at the top dose activity change, negative = inhibition, actives largely listed as inhibitors; Vaccinia virus Venus reporter expression, fluorescence; calls by dose curve; tested in A549 cells; note: nearly all actives have a fitted effect of over 30% in size
# Marburg entry inh: qHTS for inhibitors of binding or entry into cells for Marburg Virus; Marburg virus pseudotyped entry inhibition, cell reporter; Potency, µM (top dose mostly 37.8 µM), inactives show at the highest dose activity change, negative = inhibition, hits mostly inhibitors; 300,000 tested, 1.8% active; calls by dose curve; tested in HEK293 cells
# HCV inh: qHTS Assay for Inhibitors of Hepatitis C Virus (HCV) | 340,000 tested, 3.4% active | Huh7.5.1 HCVcc-Cre infection, luciferase reporter, 44 h | Potency, µM (series often up to 41.8 µM), inactives show at the top dose activity change, negative = inhibition, hits mostly inhibitors; active = well fitted inhibition curve with a large enough effect; inconclusive = small, poorly fitted or top-dose-only effect, or another doubt; inactive = no such curve, though single readings can be large or run the other way
#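 Infectious HCV cell culture screen: compound-treated cells (1,000/well, pre-plated 4 h) are infected with HCVcc-Cre at roughly 0.5 moi and grown 44 h. Infection is quantified by luciferase signal after 15 min substrate incubation at room temperature.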
# VACV mCherry inh: qHTS for Stage-Specific Inhibitors of Vaccinia Orthopoxvirus: mCherry Reporter Primary qHTS; AID 720579, 2013; Potency, µM (series often up to 36.5 µM), inactives show at the highest dose activity change, negative = inhibition, usual class: inhibitors; 310,000 tested, 0.63% active; Vaccinia virus mCherry reporter infection, fluorescence; calls by dose curve; tested in A549 cells; note: nearly all actives have a fitted effect of over 35% in size
# FMDV inh: High Throughput Screening for Foot and Mouth Disease Virus Antivirals; 410,000 tested, 1.2% active; FMDV antiviral cell-based qHTS; Potency, µM (top dose mostly 57.9 µM), for inactives: at the highest dose activity change, negative = inhibition, hits mostly inhibitors; calls by dose curve; tested in HEK293T cells; note: read-out not given here; nearly all actives have a fitted effect of over 45% in size
# Lassa entry inh: qHTS for Inhibitors of binding or entry into cells for Lassa Virus; Lassa virus pseudotype entry inhibition, cell reporter; Potency, µM (series often up to 37.9 µM), without a hit: top-dose activity change, negative = inhibition, most hits filed as inhibitors; 300,000 tested, 1.2% active; AID 540256, 2011; calls by dose curve; tested in HEK293 cells; note: nearly all actives have a fitted effect of over 50% in size
# The depositor's hits bear a star; i = inactive; ? = inconclusive; . = no result shown; ! = a repeat was not active; [ ] = dose if it differs, or a comment. % is set by controls: 0 for no effect and ±100 for the full control effect; potency is the fitted concentration of half-maximal effect.
SMILES,Vaccinia Venus,Marburg entry inh,HCV inh,VACV mCherry inh,FMDV inh,Lassa entry inh
CCOC(=O)c1c(C)n(-c2ccc(OC)cc2)c2ccc(OC(=O)COc3ccccc3)cc12,-29%,.,.,-14%,4%,-26%[46.1 µM]
COc1ccc(S(=O)(=O)N(C)C)cc1NC(=O)CN1CCN(C(=O)C2CC2)CC1,.,.,10µM*,.,-2%,.
CC(C)(C)c1ccc(CNc2cc(N3CCOCC3)ccc2[N+](=O)[O-])cc1,-29%,?,10µM*,.,-14%,?
COc1ccc(N2CCN(S(=O)(=O)c3cc(C)ccc3OC)CC2)cc1,-4%,5%[46.1 µM],2.8µM*,?,42%,?
CCC(C)N1C(=O)/C(=C\c2ccc(N3CCCCCC3)cc2)C(=O)NC1=S (centres undefined),2%,4%,1%,0%,?,25%
COc1ccc(NC(=O)C2CCN(c3nc(-c4ccc(OC)cc4)no3)CC2)cc1,-10%,.,?,-8%,-22%,.
COc1ccc(C(=O)c2cc(C(C)=O)c(Nc3ccccc3)s2)cc1,?,?,3.2µM*,-9%,0%,9%
CCOC(=O)/C(=N\Nc1ccc(OC)cc1)c1csc(Nc2ccccc2)n1,-30%,?,1µM*,-20%,.,-1%
COc1ccc(N(C)S(=O)(=O)c2cccc(C(=O)Nc3cccc(C(=O)NC4CC4)c3)c2)cc1,-20%,?,14µM*,35%,-17%,?
COc1ccc(C(=O)NNC(=O)c2ccc(S(=O)(=O)N3CCCCC3)cc2)cc1,-19%,7%[46.1 µM],-3%,0%,-10%,30%
O=C(O)c1ccc(N/N=C/c2cc(Br)cs2)cc1,8%,5µM*,14%,3%,-72%,?
COc1ccc(S(=O)(=O)N2CCCCCC2)cc1NC(=O)CN1C(=O)NC(C)(c2ccc(C)cc2)C1=O (centres undefined),-21%,?,?,-26%,-5%,-7%
O[N+]1=CC=CCC1=S.On1ccccc1=S.[Zn],?,.,.,?,8.9µM*,.
COc1ccc(S(=O)(=O)N2CCN(CCCOc3ccc(F)cc3)CC2)cc1OC,-23%,10µM*,11µM*,-9%,?,?
Cc1c(C)n(C(=O)CN2CCN(c3ccccn3)CC2)c2ccccc12,-17%,?,?,.,32µM*,9%
Cc1ccccc1CN(CC(=O)Nc1cccc([N+](=O)[O-])c1)S(=O)(=O)c1ccc(Cl)cc1,?,?,?,?,40µM*,?
Cc1c(N2C(=O)S[C@H](CC(=O)O)C2=O)c(=O)n(-c2ccccc2)n1C,.,12%,.,.,.,.
CCC1CN(CC(=O)N(C)Cc2nc3ccccc3[nH]2)Cc2cc(OC)ccc2O1 (centres undefined),5%,.,.,-10%,15%,.
O=C(O)CCCC(=O)OCCCCc1cccs1,.,2%,-4%,.,6%,8%
COc1ccc(CCNC(=S)N2CCC(C(=O)c3ccc(F)cc3)CC2)cc1OC,.,?,0.5µM*,.,?,?
COc1ccc(NS(=O)(=O)c2ccc(O)c(NC(=O)c3ccc(S(=O)(=O)N4CCCCCC4)cc3)c2)cc1,-7%,?,12%,-18%,0%,-4%
Cc1c2c(n3c(nc4ccccc43)c1C#N)N(CCCN(C)C)CC2,-26%,?,?,-15%,1%,13%
CSc1ncc(/C=C2/C(=O)NC(=O)N(C)C2=O)cn1,-8%,12%,9%,i,-10%,9%
O=C(NNC(=O)C12CC3CC(CC(C3)C1)C2)c1cnccn1,-12%,-14%,-18%,-28%,-13%,7%
CCOCCn1c(N2CCCC2)nc2c1c(=O)n(C)c(=O)n2C,-2%,-16%[46.1 µM],-29%,i,-15%,1%[46.1 µM]
SMILES,Vaccinia Venus,Marburg entry inh,HCV inh,VACV mCherry inh,FMDV inh,Lassa entry inh
O=C(NC1CCCc2c1cnn2-c1ccccc1F)c1ccccn1 (centres undefined),.,.,?,.,-21%,.
Brc1cccc[n+]1Cc1ccc(C[n+]2ccccc2Br)cc1,-10%,.,.,i,.,.
CC(C)c1ccc2oc(=O)cc(CN3CCCCC3)c2c1,-3%,?,-25%,i,0%,2%[46.1 µM]
COc1cc([C@@H]2c3cc4c(cc3C[C@H]3COC(=O)[C@@H]32)OCO4)cc(OC)c1O,?,.,.,10µM*,.,.
CCOC(=O)c1cc(C#N)c(N2CCN(C(=O)c3ccccc3)CC2)nc1C(F)(F)F,-11%,?,-12%,-14%,?,11µM*
Cc1ccc(-c2ccc(C(=O)NCc3ccc(Cl)cc3)o2)c2ccccc12,-19%,5%,-5%[8.37 µM],?,-25%,21µM*
CCNC(=S)N/N=C/c1ccccc1[N+](=O)[O-],-7%,-3%[46.1 µM],1%,-7%,-9%,-9%
COc1cccc(-c2csc(N3CCN(C(=O)Nc4ccc(Cl)cc4)CC3)n2)c1,?,.,11µM*,?,?,.
COc1ccc(N(CC(=O)NCCc2ccccc2)S(=O)(=O)c2ccc(OC)c(OC)c2)cc1,1%,.,.,-3%,-6%,6.3µM*
CC(C)Cn1c(N)c(C(=O)COC(=O)c2ccc(Br)cc2)c(=O)n(C)c1=O,.,.,?,.,32µM*,.
Cc1cc(NCCCN(C)C)n2c(nc3ccccc32)c1C#N,10%,-17%,?,6%,-12%,-10%
O=C(CCl)N(c1ccc(Cl)cc1)c1c[nH]c2ccccc12,13µM*,?,2.5µM*,?,?,?
CCCN(CCC)c1nc2ccccc2n2c(C)nnc12,-24%,?,3.2µM*,-13%,-24%,6%
COC(=O)C1CCCCN1Cc1ccc2c(c1)CN(C(=O)c1cc(C)nc3cc(F)ccc13)CCO2 (centres undefined),-2%,.,.,-8%,-23%,.
CCOC(=O)Cc1csc(NC(=O)CC(C)(C)C)n1,-3%,?,5%,-10%,23%,7.1µM*
C=CCN1C(=O)/C(=C/c2ccc3c(c2)CCCN3CCC)C(=O)NC1=S,19%,17%,-8%,3%,32µM*,14%
COC(C(=O)C(O)C(C)O)C1Cc2cc3cc(OC4CC(OC5CC(O)C(O)C(C)O5)C(O)C(C)O4)c(C)c(O)c3c(O)c2C(=O)C1OC1CC(OC2CC(OC3CC(C)(O)C(O)C(C)O3)C(O)C(C)O2)C(O)C(C)O1 (centres undefined),0.28µM*,.,.,0.28µM*,.,.
O=C(CSc1ncccn1)NCC1Cc2cccc(-c3ncccn3)c2O1 (centres undefined),-7%,.,.,-14%,6%,.
CC(C)c1ccccc1OCC(O)CN1CCN(S(=O)(=O)c2ccc([N+](=O)[O-])cc2)CC1 (centres undefined),?,?,13µM*,?,?,?
Cc1ccc2c(c1)-c1c(cnn1CC(=O)Nc1ccccc1N1CCN(C)CC1)CO2,0%,9.2µM*,-28%,i,-21%,?
CC(=O)C(C)n1c(CN(C)Cc2ccccc2)nc2c1c(=O)n(C)c(=O)n2C (centres undefined),-2%,?,?,i,-16%,-7%[46.1 µM]
O=C(Nc1scc(-c2ccc(Br)cc2)c1C(=O)O)c1ccccc1F,-22%,3.2µM*,7%,-11%,12%,?
COc1ccccc1OC(=O)CCN1c2ccccc2Sc2ccccc21,-1%,?,0%,-13%,-6%,9%
Cc1oc(-c2cccc(Cl)c2)nc1CN1CCC(C(=O)NCCCN2CC(C)CC(C)C2)CC1 (centres undefined),.,.,1.1µM*,.,-29%,.

# Screening results: PubChem BioAssay, National Center for Advancing Translational Sciences (NCATS)
